Measurements published in PubChem BioAssay (NCI).
The panel holds about 79,000 compounds, 15% with a hit somewhere; the sample as a whole holds those more often. Calls of active or inactive are those of the source. Rule as the data show it: active = growth inhibition above about 70%; inactive = the rest.

How the values were obtained:
[1] = NCI Yeast Anticancer Drug Screen. Data for the rad52 strain (AID 147);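 also: 0% = growth of vehicle-treated control cultures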; details: S. cerevisiae rad52 mutant growth inhibition, active compounds read high
How it was run: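 Vehicle-treated cultures served as the reference for growth inhibition of compound-exposed yeast bearing a DNA repair mutation.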

[2] = NCI Yeast Anticancer Drug Screen. Data for the rad50EPP+ strain (AID 151);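 also: 0% = growth of vehicle-treated control cultures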; details: S. cerevisiae rad50 mutant strain, active compounds read high
How it was run: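 In this screen, rad50EPP+ yeast were exposed to compounds. Growth inhibition was scored against vehicle-treated controls.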

[3] = NCI Yeast Anticancer Drug Screen. Data for the mgt1 strain (AID 153); details: S. cerevisiae mgt1 mutant growth inhibition, active compounds read high
How it was run: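 mgt1 strain exposed; growth vs vehicle control recorded as inhibition.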

[4] = NCI Yeast Anticancer Drug Screen. Data for the rad50 strain (AID 155);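 also: 0% = growth of vehicle-only cultures of the same strain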; details: S. cerevisiae rad50 strain growth inhibition, active compounds read high
How it was run: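 Inhibition values express reduced yeast growth in compound-treated cultures relative to vehicle-treated controls.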

[5] = NCI Yeast Anticancer Drug Screen. Data for the mec2-1 strain (AID 157); details: S. cerevisiae mec2-1 strain, active compounds read high
How it was run: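 Vehicle-treated cultures served as reference for growth inhibition of compound-exposed mec2-1 yeast.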

[6] = NCI Yeast Anticancer Drug Screen. Data for the rad14 strain (AID 159);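 also: 0% = growth of vehicle-treated control cultures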; details: S. cerevisiae rad14 strain growth inhibition, active compounds read high
How it was run: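 A mutant yeast strain defective in DNA damage repair is treated with compound; inhibition of its growth is scored against untreated, vehicle-exposed cultures.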

[7] = NCI Yeast Anticancer Drug Screen. Data for the sgs1 mgt1 strain (AID 161);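 also: 0% = growth of cultures given vehicle only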; details: S. cerevisiae sgs1 mgt1 strain, active compounds read high
How it was run: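 Inhibition of yeast growth, normalised to vehicle-treated controls, is reported for a strain bearing genetic alterations in DNA damage repair.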

[8] = NCI Yeast Anticancer Drug Screen. Data for the CLN2oe strain (AID 163);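 also: 0% = growth of vehicle-only control cultures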; details: S. cerevisiae CLN2oe strain, active compounds read high
How it was run: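 Inhibition relative to vehicle-treated yeast is reported. Cells: strain with genetic alteration in cell-cycle control, grown with compound.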

[9] = NCI Yeast Anticancer Drug Screen. Data for the cln2 rad14 strain (AID 165);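 also: 0% = growth equal to vehicle treated cultures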; details: S. cerevisiae cln2 rad14 strain, active compounds read high
How it was run: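 Each compound was tested on cln2 rad14 yeast. Inhibition of growth was calculated against vehicle-exposed controls.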

[10] = NCI Yeast Anticancer Drug Screen. Data for the bub3 strain (AID 167); details: S. cerevisiae bub3 mutant strain, active compounds read high
How it was run: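 Steps: expose the mutant yeast strain to compound; grow alongside vehicle-treated cultures; measure growth; express inhibition against the vehicle cultures.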

[11] = NCI Yeast Anticancer Drug Screen. Data for the wt2 strain (AID 169);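 also: 0% = growth of vehicle-treated yeast cultures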; details: S. cerevisiae wt2 strain growth inhibition, active compounds read high
How it was run: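 Inhibition of yeast growth was determined after compound treatment, normalised to controls receiving only vehicle.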

[12] = NCI Yeast Anticancer Drug Screen. Data for the mlh1 strain (AID 171);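 also: 0% = growth of vehicle-treated control cultures of the same strain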; details: S. cerevisiae mlh1 strain growth inhibition, active compounds read high
How it was run: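 Vehicle-normalised growth inhibition of a repair- or checkpoint-altered yeast strain following compound treatment.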

[13] = NCI Yeast Anticancer Drug Screen. Data for the sgs1 strain (AID 173);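 also: 0% = growth of vehicle-only control cultures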; details: S. cerevisiae sgs1 mutant, active compounds read high
How it was run: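 Screen format: yeast with repair or checkpoint alterations, compound exposure, growth read relative to vehicle.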

[14] = NCI Yeast Anticancer Drug Screen. Data for the mlh1 rad18 strain (AID 175); details: S. cerevisiae mlh1 rad18 strain growth inhibition, active compounds read high
How it was run: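 Vehicle-treated cultures served as the reference for growth inhibition in a yeast strain carrying DNA damage repair alterations exposed to each compound.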

[15] = NCI Yeast Anticancer Drug Screen. Data for the rad18 strain (AID 177); details: S. cerevisiae rad18 mutant growth inhibition, active compounds read high
How it was run: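 Test articles were incubated with altered yeast defective in DNA damage repair. Results are given as inhibition of growth versus vehicle.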

[16] = at 5.0 µM (retest, dose inferred, filed as 0.5)
[17] = at 50.0 µM (retest, dose inferred, filed as 5.0)

Measured: growth inhibition

NNC(=S)Nc1cccc(Cl)c1
active: [1]; at 100.0 µM 79% | [3]; at 100.0 µM 97% | [4]; at 50.0 µM 76% | [4]; at 100.0 µM 92% | [5]; at 50.0 µM 78.6% | [5]; at 100.0 µM 91% | [6]; at 100.0 µM 95% | [7]; [17] 97% | [8]; at 100.0 µM 71% | [9]; [17] 96% | [10]; [17] 95% | [10]; at 100.0 µM 90% | [11]; at 100.0 µM 87% | [12]; at 100.0 µM 95% | [13]; at 100.0 µM 89% | [14]; at 50.0 µM 75.1% | [15]; at 100.0 µM 88%
inactive: [1]; at 1.2 µM -16% | [1]; at 3.7 µM -26% | [1]; at 11.0 µM -16% | [1]; at 33.0 µM 6% | [2]; at 1.2 µM -29% | [2]; at 3.7 µM -28% | [2]; at 11.0 µM -31% | [2]; at 33.0 µM -55% | [2]; at 100.0 µM -47% | [3]; at 1.2 µM -18% | [3]; at 3.7 µM -19% | [3]; at 11.0 µM 20% | [3]; at 33.0 µM 68% | [4]; at 1.2 µM -33% | [4]; at 3.7 µM -36% | [4]; [16] 58% | [4]; at 11.0 µM -20% | [4]; at 33.0 µM 27% | [4]; [17] 58% | [5]; at 1.2 µM -54% | [5]; at 3.7 µM -41% | [5]; [16] 63% | [5]; at 11.0 µM -40% | [5]; at 33.0 µM -5% | [5]; [17] 58% | [6]; at 1.2 µM -27% | [6]; at 3.7 µM -25% | [6]; at 11.0 µM -28% | [6]; at 33.0 µM 26% | [7]; [16] 9% | [8]; at 1.2 µM 0% | [8]; at 3.7 µM 15% | [8]; at 11.0 µM -3% | [8]; at 33.0 µM 3% | [9]; [16] 66% | [10]; at 1.2 µM -12% | [10]; at 3.7 µM -9% | [10]; [16] 31% | [10]; at 11.0 µM -9% | [10]; at 33.0 µM 35% | [11]; at 1.2 µM -27% | [11]; at 3.7 µM -23% | [11]; at 11.0 µM -25% | [11]; at 33.0 µM 8% | [12]; at 1.2 µM -6% | [12]; at 3.7 µM -17% | [12]; at 11.0 µM -8% | [12]; at 33.0 µM 45% | [13]; at 1.2 µM -18% | [13]; at 3.7 µM -22% | [13]; at 11.0 µM -8% | [13]; at 33.0 µM 32% | [14]; [16] 40% | [14]; [17] 54% | [15]; at 1.2 µM -17% | [15]; at 3.7 µM -11% | [15]; at 11.0 µM -6% | [15]; at 33.0 µM 24%

CN(N=O)C(=O)N[C@@H](C=O)[C@@H](O)[C@H](O)[C@H](O)CO
inactive: [1]; at 1.2 µM 0% | [1]; at 3.7 µM 1% | [1]; at 11.0 µM 5% | [1]; at 33.0 µM 2% | [1]; at 100.0 µM 3% | [2]; at 1.2 µM 0% | [2]; at 3.7 µM 0% | [2]; at 11.0 µM 0% | [2]; at 33.0 µM -7% | [2]; at 100.0 µM 3% | [3]; at 1.2 µM -1% | [3]; at 3.7 µM -1% | [3]; at 11.0 µM -18% | [3]; at 33.0 µM 0% | [3]; at 100.0 µM -1% | [5]; at 1.2 µM -3% | [5]; at 3.7 µM -7% | [5]; at 11.0 µM -6% | [5]; at 33.0 µM 2% | [5]; at 50.0 µM -7.8% | [5]; at 100.0 µM -7% | [7]; at 50.0 µM 17.6% | [8]; at 1.2 µM -10% | [8]; at 3.7 µM -3% | [8]; at 11.0 µM -6% | [8]; at 33.0 µM -9% | [8]; at 100.0 µM -6% | [9]; at 50.0 µM -1.1% | [10]; at 1.2 µM 1% | [10]; at 3.7 µM 0% | [10]; at 11.0 µM 0% | [10]; at 33.0 µM -4% | [10]; at 50.0 µM 7.3% | [10]; at 100.0 µM -1% | [12]; at 1.2 µM -1% | [12]; at 3.7 µM -1% | [12]; at 11.0 µM 1% | [12]; at 33.0 µM 0% | [12]; at 100.0 µM 0% | [13]; at 1.2 µM 0% | [13]; at 3.7 µM 0% | [13]; at 11.0 µM 2% | [13]; at 33.0 µM 2% | [13]; at 100.0 µM 1% | [14]; at 50.0 µM 4.1% | [15]; at 1.2 µM 0% | [15]; at 3.7 µM 0% | [15]; at 11.0 µM 0% | [15]; at 33.0 µM 2% | [15]; at 100.0 µM 19%
